Test results as given in PubChem BioAssay (Tox21).
Several values for one entry are separate records, joined by “and”; a condition that tells them apart may be missing. Identical values can stand only once. Inconclusive results are not listed. Activity calls are given as the source filed them. Unless noted, calls come from the whole dose curve.

Assays:
[1] = biological target: Thyrotropin receptor (Homo sapiens) (UniProt P16473); test: qHTS assay to identify small molecule agonists of the thyroid stimulating hormone receptor (TSHR) signaling pathway (AID 1224843); note: nearly all actives have a fitted effect of over 45% in size
Procedure, shortened: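 HEK293 cells stably bearing the thyrotropin receptor were plated at 800 cells/well and challenged with compound (30 min, RT). Accumulated cAMP was quantified via cAMP-d2 competing for cryptate-tagged antibody.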

[2] = qHTS assay to identify small molecule agonists of the hypoxia (HIF-1) signaling pathway - cell viability counter screen (AID 1224844); note: nearly all actives have a fitted effect of over 50% in size
Procedure, shortened: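 ME-180 HRE-bla cells, 2,000/well, 0.5% dialyzed FBS; 5 hr settle, 17 hr compound at 37C/5% CO2; CCF4-AM reporter read first, then CellTiter-Glo luminescence after 30 min RT.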

[3] = qHTS assay to identify small molecule agonists of H2AX (AID 1224845; active = well fitted activation curve with a large enough effect in the signal ratio in the repeat runs, not every such curve was filed as active; the % refers to the signal ratio)
Procedure, shortened: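 Phospho-H2AX Ser139 measured by HTRF (ex 320 nm; em 665 and 620 nm) after 24 hr antibody incubation. Compounds, 15 concentrations, 0.76% DMSO, were applied to CHO-K1 cells for 3hr at 37C before lysis.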

[4] = qHTS assay to identify small molecule agonists of the hypoxia (HIF-1) signaling pathway (AID 1224846; active = well fitted activation curve with a large enough effect in the signal ratio in the repeat runs, not every such curve was filed as active; the % refers to the signal ratio)
Procedure, shortened: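 Cell line: CellSensor HRE-bla ME-180; 2,000 cells/well; 0.5% dialyzed FBS; 5 h preincubation; DMSO compound pin transfer; 17 h, 37C, 5% CO2; CCF4-AM added; bla FRET signal scored for activation.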

[5] = qHTS assay to identify small molecule agonists of H2AX - cell viability counter screen (AID 1224847);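 note: wild-type CHO-K1 cells; top concentration of the series differs between compounds; nearly all actives have a fitted effect of over 30% in size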
Procedure, shortened: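 Cells plated first: CHO-K1, 1000 per well in 10% FBS medium, incubated overnight at 37C. Then 15-point compound titration added (final DMSO 0.76%) for 3 hr. Finally CellTiter-Glo added and luminescence read.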

[6] = qHTS assay to identify small molecule antagonists of the estrogen related receptor (ERR) signaling pathway from Tox21 library (AID 1224848; active = well fitted curve in the direction sought with a large enough effect in the repeat runs; an effect the other way counts as inactive or inconclusive; note: nearly all actives have a fitted effect of over 50% in size)
Procedure, shortened: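 Reading was by luminescence 30 min after ONE-Glo addition. Before that, ERR cells at 2,000 per well had rested 6 h at 37 C/5% CO2 and then received pin-tooled compounds in DMSO for 18 h at 37 C.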

[7] = qHTS assay to identify small molecule agonists of the estrogen related receptor (ERR) signaling pathway from Tox21 library (AID 1224849); settings: ERR reporter cell line, ONE-Glo luciferase, 18 h; at 92.4 µM (top of the series) unless noted; note: nearly all actives have a fitted effect of over 15% in size
Procedure, shortened: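 ERR cells, 6 h pre-incubation 37 C/5% CO2; cpd in DMSO pinned; 18 h 37 C; ONE-Glo added, 30 min RT; luminescence read. Agonist mode, qHTS.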

[8] = qHTS RealTime-Glo MT Cell Viability Assay in HepG2 cells - 24 hour (AID 1224867; active = well fitted curve in the direction sought with a large enough effect in the repeat runs; an effect the other way counts as inactive or inconclusive; note: nearly all actives have a fitted effect of over 50% in size)
Procedure, shortened: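 qHTS, HepG2, 600 cells/well, RealTime-Glo (NanoLuc + prosubstrate) added with cells; 5 h preincubation; DMSO compound addition; 37 C; luminescence at 0/8/16/24/32/40 h.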

[9] = qHTS RealTime-Glo MT Cell Viability Assay in HEK293 cells - 32 hour (AID 1224868; active = well fitted curve in the direction sought with a large enough effect in the repeat runs; an effect the other way counts as inactive or inconclusive; note: top concentration of the series differs between compounds; nearly all actives have a fitted effect of over 50% in size)
Procedure, shortened: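 Assay medium contained NanoLuc luciferase plus cell-permeant prosubstrate, added with HEK293 cells at 600 cells/well. After 5 h at 37 C/5% CO2 compounds were added; plates stayed at 37 C for 40 h with serial luminescence reads.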

[10] = A CellTox Green Cytotoxicity Assay to monitor cytotoxicity in HEK293 cells - 0 hour (AID 1224869; active = well fitted curve in the direction sought with a large enough effect in the repeat runs; an effect the other way counts as inactive or inconclusive; note: nearly all actives have a fitted effect of over 50% in size)
Procedure, shortened: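 Nonlytic real-time cytotoxicity: HEK293 + CellTox Green reagent plated, 5 h preincubation, pintool compound addition (23 nL in DMSO), 37 C for 40 h, fluorescence measured at successive time points.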
% is set by controls: 0 for no effect and ±100 for the full control effect.

Thyrotropin receptor (Homo sapiens), sequence (P16473 whole entry, looked up): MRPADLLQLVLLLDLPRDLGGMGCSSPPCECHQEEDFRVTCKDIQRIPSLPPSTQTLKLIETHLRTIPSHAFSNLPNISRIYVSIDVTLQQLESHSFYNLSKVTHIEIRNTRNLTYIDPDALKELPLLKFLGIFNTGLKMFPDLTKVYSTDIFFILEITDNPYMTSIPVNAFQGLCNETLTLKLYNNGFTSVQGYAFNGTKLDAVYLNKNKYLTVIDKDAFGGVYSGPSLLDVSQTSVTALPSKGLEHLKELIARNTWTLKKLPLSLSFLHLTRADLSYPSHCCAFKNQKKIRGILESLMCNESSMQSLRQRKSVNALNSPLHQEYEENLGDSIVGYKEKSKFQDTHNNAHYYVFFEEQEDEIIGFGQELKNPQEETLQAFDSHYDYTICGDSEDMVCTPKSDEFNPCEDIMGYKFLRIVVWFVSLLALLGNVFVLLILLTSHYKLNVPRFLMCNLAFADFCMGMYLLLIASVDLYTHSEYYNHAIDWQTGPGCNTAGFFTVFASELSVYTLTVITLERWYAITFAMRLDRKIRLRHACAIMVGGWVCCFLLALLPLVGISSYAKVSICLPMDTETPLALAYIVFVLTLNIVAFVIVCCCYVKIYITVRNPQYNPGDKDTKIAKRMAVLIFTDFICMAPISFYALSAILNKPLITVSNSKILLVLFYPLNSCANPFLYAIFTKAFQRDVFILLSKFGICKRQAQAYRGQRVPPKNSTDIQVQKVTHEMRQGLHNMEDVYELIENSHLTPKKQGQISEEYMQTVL

COC(=O)CCSCCC(=O)OC
inactive: Potency [1] | Potency [2] | outcome [3] | outcome [4] | Potency [5] | Potency [6] | activity change, positive = activation [7] 1.8% | Potency [8] | Potency [9] | Potency [10]

CCc1nccnc1CC
inactive: Potency [1] | activity change, negative = cytotoxicity [2] 5.25% [at 15.8 µM] | outcome [3] | activation [4] 0.257% [at 15.8 µM] | Potency [5] | activity, negative = inhibition [6] 3.93% [at 19 µM] | activity change, positive = activation [7] 2.61% [at 19 µM] | activity change, negative = cytotoxicity [8] -0.21% [at 15.8 µM] | activity change, negative = cytotoxic [9] 3.89% [at 15.8 µM] | cytotoxicity [10] -0.912% [at 15.8 µM]

O=C1CC2CC1C1CCCC21 (stereo not given)
inactive: Potency [1] | Potency [2] | outcome [3] | outcome [4] | Potency [5] | Potency [6] | activity change, positive = activation [7] -0.257% | Potency [8] | Potency [9]

NS(=O)(=O)c1cc(C(=O)NN2C[C@H]3[C@H]4CCC(C4)[C@H]3C2)ccc1Cl
inactive: Potency [1] | Potency [2] | outcome [3] | outcome [4] | Potency [5] | Potency [6] | activity change, positive = activation [7] -1.11% [at 42.5 µM] | Potency [8] | Potency [9] | Potency [10]

CCOC(=O)c1cccc(N)c1
inactive: Potency [1] | Potency [2] | outcome [3] | outcome [4] | Potency [5] | Potency [6] | activity change, positive = activation [7] -2.77% [at 42.5 µM] | Potency [8] | Potency [9] | Potency [10]

OCCOc1ccc(OCCO)cc1
inactive: Potency [1] | Potency [2] | outcome [3] | outcome [4] | Potency [5] | Potency [6] | activity change, positive = activation [7] 2.76% | Potency [8] | Potency [9]

CC(=O)N(CC(O)CO)c1c(I)c(C(=O)NCCO)c(I)c(C(=O)NCC(O)CO)c1I (stereo not given)
inactive: Potency [1] | Potency [2] | outcome [3] | outcome [4] | Potency [5] | Potency [6] | activity change, positive = activation [7] 5.17% [at 42.5 µM] | Potency [8] | Potency [9] | Potency [10]

CC1(C)C(O)C(C)(C)C1O (stereo not given)
inactive: Potency [1] | Potency [2] | outcome [3] | outcome [4] | Potency [5] | Potency [6] | activity change, positive = activation [7] 1.44% | Potency [8] | Potency [9] | Potency [10]

O=C[C@H](O)[C@@H](O)[C@H](O)[C@H](O)CO
inactive: Potency [1] | Potency [2] | outcome [3] | outcome [4] | Potency [5] | Potency [6] | activity change, positive = activation [7] 3.09% | Potency [8] | Potency [9] | Potency [10]

O=c1cc(CO)occ1O
inactive: Potency [1] | Potency [2] | outcome [3] | outcome [4] | Potency [5] | Potency [6] | activity change, positive = activation [7] 3.24% [at 42.5 µM] | Potency [8] | Potency [9]

CCC(C)S (stereo not given)
inactive: activation [1] -2.63% [at 3.27 µM] | activity change, negative = cytotoxicity [2] 6.65% [at 2.72 µM] | activation (H2AX phosphorylation) [3] -0.0858% [at 5.45 µM] | activation [4] -1.24% [at 2.67 µM] | activity change, negative = cytotoxicity [5] 4.19% [at 5.43 µM] | activity, negative = inhibition [6] 2.44% [at 3.27 µM] | activity change, positive = activation [7] 2.37% [at 3.27 µM] | activity change, negative = cytotoxicity [8] 1.23% [at 2.72 µM]

CC1(C)CO[C@@H](CC(=O)O)CN1
inactive: Potency [1] | Potency [2] | outcome [3] | outcome [4] | Potency [5] | Potency [6] | activity change, positive = activation [7] 0.501% [at 42.5 µM] | Potency [8] | Potency [9] | Potency [10]

Cc1cnc(NS(=O)(=O)c2ccc(N)cc2)nc1
inactive: Potency [1] | Potency [2] | outcome [3] | outcome [4] | Potency [5] | Potency [6] | activity change, positive = activation [7] 2.51% [at 42.5 µM] | Potency [8] | Potency [9] | Potency [10]

CCCCOCCOCCOCCCC
inactive: Potency [1] | Potency [2] | outcome [3] | outcome [4] | Potency [5] | Potency [6] | activity change, positive = activation [7] 0.577% | Potency [8] | Potency [9] | Potency [10]

C=C[Si](OC(=C)C)(OC(=C)C)OC(=C)C
inactive: Potency [1] | Potency [2] | outcome [3] | outcome [4] | Potency [5] | Potency [6] | activity change, positive = activation [7] -0.275% | Potency [8] | Potency [10]

CC(=O)Nc1ccc(S(N)(=O)=O)cc1
inactive: Potency [1] | Potency [2] | outcome [3] | outcome [4] | Potency [5] | Potency [6] | activity change, positive = activation [7] 4.26% | Potency [8] | Potency [10]

N[C@H](C(=O)O)c1ccc(O)cc1
inactive: Potency [1] | activity change, negative = cytotoxicity [2] 4.56% [at 15.8 µM] | outcome [3] | activation [4] 0.0786% [at 15.8 µM] | Potency [5] | activity, negative = inhibition [6] 2.86% [at 19 µM] | activity change, positive = activation [7] 1.6% [at 19 µM] | activity change, negative = cytotoxicity [8] -0.341% [at 15.8 µM] | activity change, negative = cytotoxic [9] 3.67% [at 15.8 µM] | cytotoxicity [10] -2.5% [at 15.8 µM]

CC(NC(CCc1ccccc1)C(=O)O)C(=O)N1C(=O)N(C)CC1C(=O)O (stereo not given)
inactive: Potency [1] | Potency [2] | outcome [3] | outcome [4] | Potency [5] | Potency [6] | activity change, positive = activation [7] 2.19% [at 42.5 µM] | Potency [8] | Potency [10]

CN1C(=O)N(C)C(O)C1O (stereo not given)
inactive: Potency [1] | Potency [2] | outcome [3] | outcome [4] | Potency [5] | Potency [6] | activity change, positive = activation [7] 0.239% | Potency [8] | Potency [10]

CC(=O)OC/C=C(\C)CC/C=C(\C)CCC=C(C)C
inactive: Potency [1] | Potency [2] | outcome [3] | outcome [4] | Potency [5] | Potency [6] | activity change, positive = activation [7] 1.18% and 2.19% | Potency [9] | Potency [10]
